# Source: PubChem BioAssay
# Rows were chosen to be rich in hits. Some 0.97% of all compounds tested hit in one or more screens of this group.
# PI4K2A inh: qHTS for small molecular inhibitors of PI4K2A. AID 1346378, 2018. activity change, negative = inhibition, % at 76.9 µM. purified PI4K2A, ADP-Glo luminescence, 1 h; hits give low values. hit rate 0.13% among 420,000. Phosphatidylinositol 4-kinase type 2-alpha (Homo sapiens), Q9BTU6; in the data active means activity change below about -50%; inconclusive means mostly about -30% to -49%
#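 ADP-Glo luminescence measured ADP generated by PI4K2A enzyme (4 ug/mL before mixing) with 1.2 mM PI substrate (pre-mix) and 300 microM ATP (pre-mix). Tris pH7.5 buffer with MgCl2, Triton X-100; 1 h reaction at ambient temperature.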
# Six1-Eya2 inh: qHTS Assay for Inhibitors of the Six1/Eya2 Interaction | Homeobox protein SIX1 (Homo sapiens) + Protein phosphatase EYA2 (Homo sapiens), … | AlphaScreen GST-Six1/His-Eya2 binding, biochemical; hits give low values | activity change, % (test concentration not listed) | hit rate 0.56% among 360,000 | AID 651725, 2012
# Target sequence (O00167 whole entry, looked up): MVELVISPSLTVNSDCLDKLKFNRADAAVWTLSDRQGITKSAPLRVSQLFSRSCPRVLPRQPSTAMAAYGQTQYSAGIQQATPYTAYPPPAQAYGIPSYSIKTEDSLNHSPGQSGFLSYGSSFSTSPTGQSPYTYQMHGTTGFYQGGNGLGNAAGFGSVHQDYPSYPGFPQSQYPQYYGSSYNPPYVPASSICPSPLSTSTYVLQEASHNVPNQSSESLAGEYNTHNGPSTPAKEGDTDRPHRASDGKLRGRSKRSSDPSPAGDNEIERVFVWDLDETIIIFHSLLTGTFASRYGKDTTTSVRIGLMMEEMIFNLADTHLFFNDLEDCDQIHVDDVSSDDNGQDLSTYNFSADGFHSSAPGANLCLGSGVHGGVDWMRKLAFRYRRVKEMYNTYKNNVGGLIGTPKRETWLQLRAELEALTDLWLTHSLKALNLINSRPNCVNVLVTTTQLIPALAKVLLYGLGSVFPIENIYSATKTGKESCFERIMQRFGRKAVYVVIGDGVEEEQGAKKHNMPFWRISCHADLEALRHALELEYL
# Target sequence (Q15475 whole entry, looked up): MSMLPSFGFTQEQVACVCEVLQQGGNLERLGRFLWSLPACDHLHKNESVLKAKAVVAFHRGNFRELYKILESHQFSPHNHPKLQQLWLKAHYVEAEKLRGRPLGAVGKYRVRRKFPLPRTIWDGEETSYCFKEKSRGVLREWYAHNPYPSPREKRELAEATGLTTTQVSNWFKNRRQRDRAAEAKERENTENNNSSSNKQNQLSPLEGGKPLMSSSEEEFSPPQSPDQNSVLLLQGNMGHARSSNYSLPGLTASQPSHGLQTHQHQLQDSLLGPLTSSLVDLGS
#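 AlphaScreen with GST-Six1 and His-Eya2 (5X mix: 250 nM and 500 nM), glutathione donor and nickel acceptor beads; buffer 50 mM Tris pH 8.0, 300 mM NaCl, 1 mM TCEP; 1 h at 37 C in the dark.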
# Eya2 phos inh: qHTS Assay for Inhibitors of the Phosphatase Activity of Eya2; hit rate 0.006% among 330,000; Potency, µM (top dose mostly 76.9 µM), most hits filed as inhibitors; Protein phosphatase EYA2 (Homo sapiens), O00167; recombinant Eya2, OMFP fluorescence dephosphorylation (OMFP is methylfluorescein phosphate); AID 488837, 2010; active means well fitted inhibition curve with a large enough effect; inconclusive means small, poorly fitted or top-dose-only effect, or effect the other way
#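 Eya2 protein (added as 0.2 uM solution) was preincubated with compound for 10 min at ambient temperature in 50 mM HEPES pH 7.5, 50 mM NaCl, 5 uM MgCl2, 0.05% BSA, 1 mM DTT. OMFP (added at 50 uM) then reacted 10 min; fluorescence read at 485/525 nm.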
# CtBP-E1A inh: qHTS Assay for Inhibitors of the CtBP/E1A Interaction; AlphaScreen GST-E1A/His-CtBP binding, 1536-well; hits give low values; hit rate 0.49% among 340,000; CtBP / adenovirus E1A interaction (AlphaScreen); activity change, % (no concentration beside the values)
#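 In 5 uL wells, 23 nL compound meets equimolar GST-E1A and His-CtBP (5X stock 125 nM each) for 2 h, 37 °C. Beads (5X, 50 ug/mL) then 1 h, 37 °C, dark.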
# CCT modulator: High-Throughput Screening for Modulators of Cytosolic Chaperonin Activity | purified chaperonin ATPase assay, HTRF ADP detection, 30 min | activity change, % (no concentration beside the values), hits read low | hit rate 0.3% among 360,000 | AID 651819, 2012; in the data active means activity change below about -30%
#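 First, chaperonin was dispensed at 40 nM or 20 nM final depending on batch activity. Next, compounds were pinned at 76 uM and ATP added at 10 uM. After 30 min at 37 °C, ADP detection reagents ran 30 min at ambient temperature.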
# A number is an active result; n = inactive; u = inconclusive; x = no result given. Unless noted, no stated cut-off is given here; in the data, active means activity change below about -65%; inconclusive means mostly about -30% to -63%; inactive means weaker than that.
SMILES,PI4K2A inh,Six1-Eya2 inh,Eya2 phos inh,CtBP-E1A inh,CCT modulator
CCC(=O)NC(c1ccc(Cl)cc1Cl)c1ccc2cccnc2c1O (configuration not stated),n,-80,n,u,n
CC(=O)n1cc(C2CC(=O)OC3=C2CC(=O)C(C)(C)C3)c2ccccc21 (configuration not stated),n,n,x,n,-105.7
CC(Oc1cccc(Br)c1)C(=O)NNC(=O)c1ccccn1 (configuration not stated),n,u,n,u,n
CCOC(=O)C1C(=O)CC(C)(O)C(C(=O)OCC)C1c1ccccc1 (configuration not stated),n,n,n,n,n
CN(C)c1ccc(NC2=C([N+](=O)[O-])CS(=O)(=O)C2)cc1,-63,n,n,n,n
CC1Oc2ccccc2N(CC(=O)N(Cc2ccccc2)Cc2ccccn2)C1=O (configuration not stated),-71,n,n,n,n
COc1cc2c(cc1OC)-c1cc(NC3CCCC3)nc(=O)n1CC2,n,u,n,u,n
Oc1ccc(CNCc2ccc3c(c2)OCO3)c2cccnc12,x,x,n,x,x
COc1ccc(NC(=O)CN(C)C(=O)CC2CCCC2)cc1,n,n,n,n,n
O=C(CSCC(=O)Nc1ccccc1)N/N=C/c1c(O)ccc2ccccc12,n,u,n,-72,n
C/C(=N\NC(=O)C(C)Oc1ccc([N+](=O)[O-])cc1)c1ccccn1 (configuration not stated),n,-88,n,-94,n
Cc1ccc2onc(CNC(=O)NCc3ccccc3)c2c1,n,x,x,x,x
COC(=O)c1sccc1NC(=O)CNC(=O)c1ccccc1,n,n,n,n,-76
CCN(CC)c1ccc(NC(=S)NC(=O)c2ccco2)cc1,n,-70,n,n,n
CCn1cc(S(=O)(=O)c2cc(C)cc(C)c2)c(=O)c2cc(F)c(N3CCCCC3)cc21,n,x,x,x,x
Cc1ccc(NC2=C(Cl)C(=O)c3ccccc3C2=O)cc1,n,n,n,n,n
Cc1cc(C(=O)Nc2nc(-c3ccccn3)cs2)ccc1[N+](=O)[O-],n,-71,n,n,n
CCn1c(C)nc2cc(C(=O)N/N=C/c3cccc(O)c3O)ccc21,n,-80,n,-94,n
C[C@H]1C[C@H]2[C@@H]3CCC4=CC(=O)C=C[C@]4(C)[C@H]3C(=O)C[C@]2(C)[C@@]1(O)C(=O)CO,n,x,x,x,x
C=CCn1c(CNc2ccccc2)nnc1SCC(=O)N/N=C/c1ccc(O)cc1O,u,-87.8,n,-80.7,n
CCCCC1CCC(C(=O)NC2CCS(=O)(=O)C2)CC1 (configuration not stated),n,n,n,n,-46
COc1ccc2nc(/N=C/c3c(C)[nH]n(-c4ccc(C)cc4C)c3=O)sc2c1,n,-70.3,n,-87.6,n
O=C(/C(=N\Nc1ccc([N+](=O)[O-])cc1)Sc1nnnn1-c1ccccc1)c1ccccc1,n,u,n,u,n
Cc1cc([N+](=O)[O-])cc(/C=N/n2c(C)nc3ccccc3c2=O)c1O,n,u,n,-85.9,n
Nc1ccc2c(c1Cl)C(=O)c1ccc(N)c(Cl)c1C2=O,u,-78,n,x,n
SMILES,PI4K2A inh,Six1-Eya2 inh,Eya2 phos inh,CtBP-E1A inh,CCT modulator
CC(=NNc1nc2ccccc2s1)c1ncccn1,n,-92,x,n,n
Cc1coc2c1c(C)cc1oc(=O)c(Cc3ccccc3)c(C)c12,-84,n,n,n,n
Cc1ccc2c(c1)CCCN2C(=O)c1cccs1,n,n,u,n,n
COC1=C(Nc2ccc(OC)cc2)C(=O)c2ccccc2C1=O,n,-75,n,n,n
Cc1ccc(/C=N/N(C)C2=NS(=O)(=O)c3ccccc32)cc1,n,n,n,n,n
Cc1ccc(/C=C/c2nc3ccccc3[nH]2)cc1,-67,x,x,x,x
Cc1ccc(NC(=O)C2CCCN2S(=O)(=O)c2ccc3nc(-c4ccccc4)[nH]c3c2)cc1C (configuration not stated),n,x,x,x,x
CC[C@]1(O)C[C@H]2CN(CCc3c([nH]c4ccccc34)[C@@](C(=O)OC)(c3cc4c(cc3OC)N(C=O)[C@H]3[C@@](O)(C(=O)OC)[C@H](OC(C)=O)[C@]5(CC)C=CCN6CC[C@]43[C@@H]65)C2)C1,n,x,x,x,x
Cc1ccc(N/N=C(/Sc2nnnn2-c2ccccc2)C(=O)c2ccccc2)cc1,n,-78,n,u,n
Cc1nnc(-c2ccccc2)c(=O)n1/N=C/c1c(O)ccc2ccccc12,n,-94,u,n,n
C=CCn1c(CNc2ccc(C)cc2)nnc1SCC(=O)N/N=C/c1ccc(O)cc1O,n,-86.1,n,-81.6,n
CC1(C(=O)N2CC3(CC(c4cccc(NC(=O)CC(c5ccccc5)c5ccccc5)c4)=NO3)C[C@@H]2C(N)=O)CC1 (some centres not stated),n,n,n,n,n
Cc1ccc(C(C)OC(=O)C2(C)CCC(C(=O)O)C2(C)C)cc1 (configuration not stated),n,x,x,x,x
Cc1[nH]c(=O)[nH]c(=O)c1/C=N/NC(=O)[C@@H](N)CC(C)C,-60.0,-86.8,n,n,n
Cn1c(=O)c(C(=O)NNC(=O)c2ccccc2Cl)c(O)c2ccccc21,n,u,n,u,n
NC[C@H]1O[C@@H](n2cnc3c(N)ncnc32)[C@H](O)[C@@H]1O,n,x,n,x,x
NC(=O)C1CCN(C(=O)CN2C(=O)c3ccccc3S2(=O)=O)CC1,n,n,n,n,-41
CC1=C(C(=O)N(C)C)CC(CC(=O)NC(c2ccccc2)c2ccccc2)C(=O)N1Cc1ccccc1 (configuration not stated),n,n,x,n,-47.9
Cc1ccc(O)c(N=NC2=C(O)CC(C)(C)CC2=O)c1,n,-90.3,n,n,n
Cc1ccc(NC(=O)c2cnn(-c3ccccc3)c2NC(=O)c2ccco2)cc1C,n,n,n,n,-39.2
C[C@@H](C(=O)Nc1ccc2ccccc2c1)[C@H]1C[C@]1(C)[C@H](NS(=O)(=O)c1ccc(-c2ccccc2)cc1)c1ccccc1,n,n,n,n,n
CCOC(=O)N1CCC(NC(=O)c2cnn(-c3ccc(C)cc3)c2C2CCN(C(=O)OC(C)(C)C)CC2)CC1,n,x,x,x,x
CC(=O)Nc1ccc(NC(=O)CCc2nc3cccnc3n2Cc2cccs2)cc1,n,x,x,x,x
Cc1nc2cc(NC(=O)c3ccc(N4C(=O)CCC4=O)cc3)ccc2s1,n,n,n,x,-76
Cc1ccc(CCNC(=O)c2ccc3c(c2)c(C)c(C)n3Cc2ccccc2)cc1,n,x,x,x,x
SMILES,PI4K2A inh,Six1-Eya2 inh,Eya2 phos inh,CtBP-E1A inh,CCT modulator
CC1(C(=O)O)CCC(C(=O)NNC(=O)c2ccccc2Cl)C1(C)C (configuration not stated),n,n,x,-65.1,n
COc1ccc(C(=O)Nc2cccc(-c3cn4ccsc4n3)c2)cc1OC,n,x,x,x,x
N#CC1=C2SCN(C3CCCCC3)CN2C(=O)CC1c1c(F)cccc1Cl (configuration not stated),n,x,x,x,x
CCC(C)n1ncn(-c2ccc(N3CCN(c4ccc(OC[C@H]5CO[C@](Cn6cncn6)(c6ccc(Cl)cc6Cl)O5)cc4)CC3)cc2)c1=O (some centres not stated),n,x,x,x,x
CCCC(=O)NC(c1ccc(N(C)C)cc1)c1ccc2cccnc2c1O (configuration not stated),n,-69,n,-92,n
CN1Cc2cc(C(=O)N3CCC(C4CCNCC4)CC3)ccc2NC(CC(=O)O)C1=O (configuration not stated),n,x,x,x,x
